Shown are actives, neighbours in structure and some others; about 2.3% of the full set was active somewhere.
GRP78 ERSR act: inducers of ER stress response in human glioma cells; U87-MG GRP78 promoter luciferase reporter, 16 h; Potency, µM, without a hit: at the top dose activation, hits mostly activators; 0.02% of 420,000 active; AID 602332; also: series mostly up to about 76 µM; % of control where 0% means no effect; nearly all actives have a fitted effect of over 35% in size
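Stably transfected U87-MG glioma cells carrying a GRP78-based luciferase sensor; 16 h compound incubation. Luminescence end-point read 10 min after Bright-Glo addition at room temperature.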
PTHR1 ag: activates the human parathyroid hormone receptor PTHR1 | Potency, µM (top dose mostly 115 µM), for the others: at the highest dose activation, hits mostly activators | HEK293 GP2 PTHR1 cells, GloSensor cAMP luminescence, 1 h | 0.075% of 410,000 active | AID 743266; also: nearly all actives have a fitted effect of over 55% in size
Target sequence (Q03431 whole entry, looked up): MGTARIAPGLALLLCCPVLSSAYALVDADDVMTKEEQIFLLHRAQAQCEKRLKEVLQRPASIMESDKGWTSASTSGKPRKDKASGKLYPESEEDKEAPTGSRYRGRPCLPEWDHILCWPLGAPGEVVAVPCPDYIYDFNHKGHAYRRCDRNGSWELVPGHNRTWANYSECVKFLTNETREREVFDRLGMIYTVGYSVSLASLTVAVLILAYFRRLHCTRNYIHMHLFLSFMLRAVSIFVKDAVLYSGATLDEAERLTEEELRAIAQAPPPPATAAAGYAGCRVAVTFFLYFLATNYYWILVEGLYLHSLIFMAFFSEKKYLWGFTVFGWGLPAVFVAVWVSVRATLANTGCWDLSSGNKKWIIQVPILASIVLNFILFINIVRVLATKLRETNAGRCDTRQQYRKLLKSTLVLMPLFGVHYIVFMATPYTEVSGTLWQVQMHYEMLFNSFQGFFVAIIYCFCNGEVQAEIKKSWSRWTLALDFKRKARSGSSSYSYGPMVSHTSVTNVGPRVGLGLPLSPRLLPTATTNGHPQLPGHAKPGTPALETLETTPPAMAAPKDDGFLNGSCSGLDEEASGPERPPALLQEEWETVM
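HEK-293-derived GP2 cells expressing PTHR1 and a GloSensor cAMP reporter, 3,000/well, plated overnight, given luciferin plus IBMX (each 0.5 mM as added) for 1 h at 37 °C, then compound for 1 h at 37 °C. Luminescence was read after 15 min at room temperature.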
12-LOX inh: ALOX12 (human) lipoxygenase inhibition | P18054 | purified 12hLO, xylenol orange hydroperoxide absorbance | Potency, µM (series often up to 108 µM), without a hit: top-dose activity change, negative = inhibition, hits mostly inhibitors | 1.1% of 580,000 active; also: % is scaled to controls: 0 for no effect and ±100 for the full control effect
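Hydroperoxide product was detected by ferrous iron/xylenol orange as the 573 to 405 nm absorbance ratio. Arachidonic acid at 40 uM (final) was turned over for 30 min at room temperature by 150 nM human 12hLO, pH 7.0 Hepes buffer, after 15 min compound preincubation.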
GLP-1R inv ag: inverse agonists of human GLP-1 receptor | 1.6% of 410,000 active | HEK293 GLP-1R CRE-luciferase, luminescence, 24 h; GLP-1R form is constitutively active | AID 624417 | P43220 | Potency, µM (top dose mostly 38.3 µM), for the others: at the highest dose activity change, negative = inhibition, usual class: inhibitors; also: % is scaled to controls: 0 for no effect and ±100 for the full control effect; nearly all actives have a fitted effect of over 55% in size
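Inverse agonism was detected as reduced cAMP-driven luciferase luminescence after 24 h compound treatment. The cells were HEK293 clones expressing constitutively active human GLP-1R with the reporter. Reporter-only and GPR119 cell lines served as counterscreen controls.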
GLP1R ag: GLP-1 receptor (human) agonism. P43220. HEK293 GLP-1R CRE-luciferase, luminescence, 4-6 h; cells express a hypersensitive GLP-1R form. Potency, µM (top dose mostly 45.6 µM), inactives show at the top dose activation, hits mostly activators. 0.007% of 380,000 active; also: % of control where 0% means no effect
GLS inh: inhibitors of human glutaminase (GLS) | GLS enzymatic activity, qHTS titration | Potency, µM (series often up to 45.5 µM), inactives show top-dose activity change, negative = inhibition, usual class: inhibitors | O94925 | 0.21% of 410,000 active; also: % is scaled to controls: 0 for no effect and ±100 for the full control effect
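Glutamate formation by hKGA was monitored fluorometrically using coupled glutamate oxidase, HRP and Amplex Red. Substrate was added as 1 mM L-glutamine solution; incubation was 30 min at RT after an initial read.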
Numbers without * were called inactive; i = inactive; ? = inconclusive; / = no result given; ! = not confirmed by another sample; [ ] = remark or other dose. Calls follow the shape of the dose curve; as a rule, active = well fitted curve in the direction sought with a large enough effect; inconclusive = small, poorly fitted or top-dose-only effect, or another doubt; inactive = no such curve, though single readings can be large; an effect the other way counts as inactive or inconclusive. Potency is read from the fitted curve at half-maximal effect.

SMILES | GRP78 ERSR act | PTHR1 ag | 12-LOX inh | GLP-1R inv ag | GLP1R ag | GLS inh
CC1CN(C)C(C)(C)CC1O (configuration not stated) | / | / | 21% | / | / | /
CCN(CC)S(=O)(=O)c1ccc(CNC(=O)c2nn(C)c(=O)c3ccccc23)cc1 | / | / | -13% | / | / | /
CC(C)CCN1CCC(O)(c2csc(CN3CCc4ccccc4C3)n2)CC1 | / | / | 39%[176 µM] | / | / | /
CCN(CC)S(=O)(=O)c1cccc(C(=O)Nc2cccc(C)c2)c1 | ? | -5%[57.5 µM] | 0% | ? | -1% | -10%
COc1cccc(NC(=O)c2ccccc2)c1 | 0% | -3% | -14% | 11% | 10% | 0%
CCCN1C(=O)C2(C(C(=O)c3ccc(C)o3)=C(O)C(=O)N2CCN(C)C)c2ccccc21 (configuration not stated) | / | / | -5% | / | / | /
Cn1nc(C(=O)OCC(=O)c2ccc(C3CCCCC3)cc2)c2ccccc2c1=O | / | / | 27% | / | / | /
CC(=O)OCC1=C(C(=O)O)N2C(=O)C(NC(=O)CCn3nc(C(F)(F)F)c(Br)c3C3CC3)C2SC1 (configuration not stated) | -4% | -24% | 35µM* | ? | 4% | 8%
Oc1c(CN2CCOCC2)cc(CN2CCOCC2)c(O)c1O | -1% | -3% | 61% | 9% | -3% | ?
CN1CCN(c2ncc3nc(-c4ccc(Cl)cc4)c(=O)n(Cc4ccc(F)cc4)c3n2)CC1 | -5% | / | ? | / | / | /
CC1(C)Cc2cccc(OCC(=O)N3CCN(c4cccc(C(F)(F)F)c4)CC3)c2O1 | -4% | -39% | 5% | 10µM* | 0% | 3%
CCc1cccc(C)c1NC(=O)CN(C)Cc1cccc(F)c1 | -3% | i | -8% | 8.9µM* | 4% | -5%
O=C(NNc1ccc(F)cc1)c1c(F)cccc1Cl | -1% | i | 92% | 1.1µM* | 0% | -20%
COc1ccc(C2C(C(=O)c3ccc(C)o3)=C(O)C(=O)N2Cc2cccnc2)cc1OC (configuration not stated) | -6% | i | 25µM* | 25% | 1% | 10%
CC(=O)N1N=C(c2ccc(C)cc2)CC1c1ccco1 (configuration not stated) | 8% | -9% | -4% | 7% | 22% | 2%
Cc1ccc(Sc2ccc(/C=C3/C(=O)NN(c4ccccc4)C3=O)o2)cc1 | -2% | -94% | ? | ? | -2% | -20%
O=C(CC1SC(=Nc2ccc(OC(F)F)cc2)N(CCN2CCOCC2)C1=O)Nc1ccc(F)cc1F (configuration not stated) | -3% | i | -11% | ? | 20% | 2%
COc1cccc(-c2cn3nc4c(nc3n2)CCCC4)c1 | -14% | -14%[57.5 µM] | / | 2.5µM* | -34% | 10%
N#CC1=C(N)OC2=C(C(=O)CC(c3ccccc3)C2)C1c1cccnc1 (configuration not stated) | -4% | -14% | -7% | 52% | 19% | 8%
O=C1CC(Nc2ccccc2)C(=O)N1c1ccc(N2CCOCC2)cc1 (configuration not stated) | -6% | i | 0% | 18% | 2% | 22%
CC(=O)NC1(C)CCCN(Cc2cccc(-c3ccccc3)c2)C1 (configuration not stated) | / | / | 4%[176 µM] | / | / | /
COC(=O)CCS(=O)(=O)c1ccc(Cl)c(Cl)c1 | -4% | 9%[57.5 µM] | 0% | 0% | -7% | 1%
CC(C)Cn1nc(C(=O)N2CCc3ccccc32)c2ccccc2c1=O | -4% | -18% | 2% | 11µM* | 2% | 20%
COc1ccccc1CC(=O)NCc1cccs1 | / | / | 7% | / | / | /
Cc1sc2nc(SCC(=O)N3CCOCC3)[nH]c(=O)c2c1-c1ccccc1 | 0% | -24% | 32µM* | -3% | 2% | -7%
SMILES | GRP78 ERSR act | PTHR1 ag | 12-LOX inh | GLP-1R inv ag | GLP1R ag | GLS inh
Fc1ccc(C(Nc2ccccn2)c2c[nH]c3ccccc23)cc1 (configuration not stated) | -5% | -29% | 6.3µM* | ? | 14% | 7%
C=CCNc1nc(C(=O)OCC(=O)NCC(=O)Nc2ccccc2Br)cs1 | / | / | 5% | / | / | /
CCOc1ccc(NC(=O)CN(C)C(=O)CCNC(=O)c2ccc(Br)cc2)cc1OCC | -1% | -5% | -14% | 14% | 0% | 1%
Cc1ccc(C(=O)N2CCN(c3ccc(NC(=S)NC(=O)c4cccs4)cc3)CC2)cc1 | -3% | -22% | 11µM* | 8.9µM* | 7% | 27%
COc1cccc(Nc2n[nH]c(=S)s2)c1 | -4% | i | 45µM* | 16% | -5% | 7%
CCC(=O)NC(c1ccco1)c1cc(Cl)c2cccnc2c1O (configuration not stated) | -2% | i | -23% | 7.1µM* | 4% | -8%
CCOC(=O)c1oc2ccc(Br)cc2c1NC(=O)CN1CCN(C)CC1 | -6% | i | 111% | 8.9µM* | 10µM* | ?
Cc1ccc(S(=O)(=O)c2c(C)c(C)n(Cc3ccco3)c2N)cc1 | / | / | 45µM* | / | / | /
O=C(Cc1cccs1)Nc1nnc(Cc2ccccc2)s1 | 1% | -5% | 45µM* | -22% | -2% | -5%
CCCOc1ccc(NC(=O)CCC)c2cccnc12 | / | / | 0% | / | / | /
COC(=O)C1=C(C(=O)OC)C(c2cc(Br)ccc2O)c2sc(=O)[nH]c2S1 (configuration not stated) | -4% | -4% | 45µM* | 22% | 5% | ?
CCn1c2ccccc2c2cc(CNCc3ccc(OC)cc3OC)ccc21 | -14% | -5% | ? | 7.9µM* | 1% | -6%
CC(Cc1cccs1)NC(=S)Nc1ccc(Cl)cc1 (configuration not stated) | -3% | -37% | 40µM* | ? | 16% | 10%
C=C(C)C1CCC(C)=C1COC(=O)Nc1ccccc1 (configuration not stated) | 2% | -18% | -9% | 8.9µM* | -4% | 3%
COc1ccc(/C=C/C(=O)C2(O)CCCCC2)cc1 | 2% | i | ? | 10µM* | 6% | 3%
Cc1ccc(C(=O)NC2CCCCCCC2)c(Cl)c1 | -10% | -47% | 0% | 4µM* | 0% | -11%
COc1cc(/C=N/NC(N)=S)ccc1OCc1ccc(C)cc1 | 9% | -8% | 45µM* | ? | 19% | 0%
Cc1cccc(OCC2(CNCc3c(C)noc3C)C[C@@H](O)[C@@H](O)C2)n1 (some centres not stated) | / | / | 32µM* | / | / | /
CC(=O)Nc1n[nH]c(=S)s1 | -3% | 25% | -22% | -29% | -8% | ?
O=C(C/C=N\O)Nc1ccc(Oc2ccccc2)cc1 | 7% | -23% | -4% | -11% | 9% | 6%

Screening data deposited in PubChem by National Center for Advancing Translational Sciences (NCATS).
